The values below come from PubChem BioAssay (Tox21).

Experiment [1] is described as follows: Nuclear factor erythroid 2-related factor 2/antioxidant responsive element (Nrf2/ARE) small molecule agonists: luciferase reporter gene qHTS assay in human keratinocytes (AID 1919969). Also: nearly all actives have a fitted effect of over 35% in size. Also: potency is read from the fitted curve at half-maximal effect. For orientation: In a reporter assay the amount or activity of a reporter protein is the signal.
The target in experiment [2] is Gonadotropin-releasing hormone receptor (Homo sapiens) (UniProt P30968). Description: Human gonadotropin-releasing hormone receptor (GnRHR) small molecule agonists, calcium flux assay in GnRHR-HEK293 cells (AID 1920063). Also: nearly all actives have a fitted effect of over 35% in size. A digest of the protocol: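 Agonist mode: compounds at 15 concentrations, in triplicate, went onto calcium dye-loaded GnRHR-HEK293 cells. Intracellular calcium was then followed as 480/540 nm fluorescence at 1 s intervals over 3 min.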
For orientation: Calcium assays in cells follow changes in intracellular calcium, usually with a dye or a luminescent sensor.

Experiment [3] addresses KiSS-1 receptor (Homo sapiens) (UniProt Q969F8). Put plainly: Human kisspeptin (KISS1R) small molecule agonists, calcium flux assay in KISS1R-HEK293 cells (AID 1920064; active = well fitted activation curve with a large enough effect in the repeat runs). In a few lines: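 Agonist mode: intracellular calcium rise tracked at 1 s intervals over 3 min (480/540 nm) immediately after compound addition to dye-loaded KISS1R-HEK293 stable cells. Each compound tested at 15 concentrations in triplicate.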

Experiment [4] in a line: G protein-coupled receptor (GPCR) small molecule agonists, calcium flux assay: HEK293 wild type cell line counter screen (AID 1920065). In a few lines: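 Calcium flux counter screen: compound added in agonist mode at 15 concentrations in triplicate to dye-loaded parental HEK293 cells. Fluorescence (480/540) read kinetically for 3 min; ATP served as positive control.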
The nature of experiment [5]: p53 small molecule agonists, cell-based qHTS assay with human liver microsomes: qHTS cell viability counter screen (AID 1963579). Also: nearly all actives have a fitted effect of over 45% in size. Also: potency is read from the fitted curve at half-maximal effect. In a few lines: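 Metabolically activated exposure: compounds, human liver microsomes and NADPH (0.5 mg/mL final apiece) were added to p53RE-bla cells seeded 5 h earlier, left 16 h at 37 C, and then assessed for viability by CellTiter-Glo luminescence.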
In general terms: qHTS replaces the single test concentration by a dilution series.

Experiment [6] in a line: p53 small molecule agonists, cell-based qHTS assay with rat liver microsomes: qHTS cell viability counter screen (AID 1963580). Also: nearly all actives have a fitted effect of over 45% in size. In a few lines:
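After the beta-lactamase ratio was read, CellTiter-Glo was added to the same wells and luminescence measured at 30 min; cells had been treated 16 h at 37 C with compounds, rat liver microsomes and NADPH (0.5 mg/mL final each).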

A short description of experiment [7]: p53 small molecule agonists, cell-based qHTS assay: qHTS cell viability counter screen (AID 1963581). Also: nearly all actives have a fitted effect of over 45% in size. Also: potency is read from the fitted curve at half-maximal effect. In a few lines: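 Counter screen read by CellTiter-Glo luminescence (ATP content, 30 min at room temperature), run in the same wells as the beta-lactamase reporter read. HCT-116 p53RE-bla cells saw compounds for 16 h at 37 C.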
The target in experiment [8] is 5-hydroxytryptamine receptor 2A (Homo sapiens) (UniProt P28223). Put plainly: 5-hydroxytryptamine receptor 2A (HTR2A) small molecule antagonists, cell-based qHTS assay (AID 1963586). Also: nearly all actives have a fitted effect of over 45% in size. Also: potency is read from the fitted curve at half-maximal effect. A digest of the protocol: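 CHO cells stably expressing human HTR2A were plated for 18 h at 37 C, then loaded with calcium dye for 1 h. Compounds were preincubated 5 min at room temperature before DOI (4 nM solution) was added. Kinetic fluorescence was read for 3 min.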

Experiment [9] has the same target. Put plainly: 5-hydroxytryptamine receptor 2A (HTR2A) small molecule agonists, cell-based qHTS assay (AID 1963587). Also: nearly all actives have a fitted effect of over 30% in size. Also: potency is read from the fitted curve at half-maximal effect. In a few lines: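 CHO cells stably expressing human HTR2A, plated 18 h, loaded with calcium dye 1 h at 37 C. Agonist mode: compounds added and intracellular calcium fluorescence recorded kinetically for 2 min at 1 sec intervals.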
Experiment [10] concerns the target Muscarinic acetylcholine receptor M1 (Homo sapiens) (UniProt P11229). Put plainly: Cholinergic receptor muscarinic 1 (CHRM1) small molecule antagonists, cell-based qHTS assay (AID 1963588). Also: nearly all actives have a fitted effect of over 40% in size. Also: potency is read from the fitted curve at half-maximal effect. A digest of the protocol:
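Compounds were tested at 15 concentrations in three independent runs. Dye-loaded CHRM1-CHO cells were exposed 5 min at room temperature before stimulation by acetylcholine added at 50nM. Intracellular calcium was read kinetically on FDSS for 3 min.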

Experiment [11] in a line: cAMP Responsive Elements (CRE) small molecule agonists, cell-based qHTS assay (AID 1963590). A digest of the protocol:
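Agonist mode: compound added to CRE-bla HEK 293T cells (2,000/well, 18 h after plating) for 3 h at 37 C/5% CO2. Reporter activity detected via FRET beta-lactamase substrate, 2 h room-temperature loading.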

Experiment [12] is described as follows: cAMP Responsive Elements (CRE) small molecule antagonists, cell-based qHTS assay (AID 1963591; active = well fitted inhibition curve with a large enough effect in the signal ratio in the repeat runs, not every such curve was filed as active; the % refers to the signal ratio; also: potency is read from the fitted curve at half-maximal effect). In a few lines:
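Antagonist mode: compounds are added alongside the adenylyl cyclase activator NKH477 (0.25 uM final) to CRE-bla HEK293T cells for 3 h. LiveBLAzer FRET substrate, 2 h at room temperature, reports bla expression.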

Experiment [13] is described as follows: p53 small molecule agonists, cell-based qHTS assay with rat liver microsomes (AID 1963578). A digest of the protocol:
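Agonist mode in p53RE-bla reporter cells, with compounds co-incubated 16 h at 37 C alongside 0.5 mg/mL rat liver microsomes and 0.5 mg/mL NADPH (final), followed by a 2 h LiveBLAzer detection step.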

Experiment [14] has as its target Muscarinic acetylcholine receptor M1 (Homo sapiens) (UniProt P11229). Put plainly: Cholinergic receptor muscarinic 1 (CHRM1) small molecule agonists, cell-based qHTS assay (AID 1963589). Also: nearly all actives have a fitted effect of over 35% in size. In a few lines:
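Agonist-mode calcium-flux screen: compounds at 15 concentrations, three independent runs, were pin-transferred onto dye-loaded human CHRM1-CHO cells. Fluorescence was then recorded kinetically every second over minutes.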

For experiment [15], the target named is Beta-2 adrenergic receptor (Homo sapiens) (UniProt P07550). Put plainly: Adrenergic beta2 receptor (ADRB2) small molecule antagonists, cell-based qHTS assay (AID 1963592). Also: series mostly up to about 92 µM; nearly all actives have a fitted effect of over 50% in size. In a few lines: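 Assay format: CHO-ADRB2 cells, 18-20hr seeding at 37C/5% CO2, then compound plus 1nM isoproterenol agonist mix for 0.5hr RT. Homogeneous time-resolved fluorescence cAMP detection after 1hr, expressed as 665/615 nm ratio.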

Experiment [16] has as its target D(2) dopamine receptor (Homo sapiens) (UniProt P14416). Description: Dopamine D2 receptor (DRD2) small molecule antagonists, cell-based qHTS assay (AID 1963595; active = well fitted inhibition curve with a large enough effect in the signal ratio in the repeat runs, with a control signal flat; the % refers to the signal ratio). A digest of the protocol:
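Cells were plated and grown for 24 h at 37 °C. Ro20-1724 (0.1 mM final) went in first, then compound for 10 min. NKH477 (200 nM) with quinpirole (12 nM) followed for 30 min at RT, then HTRF detection reagents for 1 h.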

Experiment [17] shares this target. Description: Dopamine D2 receptor (DRD2) small molecule agonists, cell-based qHTS assay (AID 1963594). Also: nearly all actives have a fitted effect of over 35% in size. Also: potency is read from the fitted curve at half-maximal effect. A digest of the protocol: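 HEK293 cells stably expressing human DRD2, pre-treated with PDE inhibitor Ro20-1724 (0.1 mM final) and compound 10 min at room temperature, then stimulated with NKH477 (200nM […]) for 30 min. cAMP read by HTRF (665/620 nm).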

Experiment [18] in a line: p53 small molecule agonists, cell-based qHTS assay (AID 1963582; active = well fitted activation curve with a large enough effect in the signal ratio in the repeat runs, not every such curve was filed as active; the % refers to the signal ratio). A digest of the protocol:
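Read-out is beta-lactamase FRET fluorescence after 2 h at room temperature with LiveBLAzer B/G substrate. p53 response element-bla cells were treated 16 h at 37 C with compounds in DMSO, added 5 h after seeding.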

Experiment [19] has as its target Beta-2 adrenergic receptor (Homo sapiens) (UniProt P07550). Put plainly: Adrenergic beta2 receptor (ADRB2) small molecule agonists, cell-based qHTS assay (AID 1963593).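 Also: CHO cells stably overexpressing human ADRB2.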 A digest of the protocol:
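CHO cells stably over-expressing ADRB2 were plated overnight at 37C, then dosed with compounds plus a stimulation mix containing 100uM IBMX and 25uM Ro-20-1724 for 0.5hr at room temperature. cAMP was measured by HTRF competition, 1hr.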

Results filed as inconclusive are left out. Active and inactive are the calls of the source. Unless noted, calls follow the shape of the full dose curve.

Sequence of 5-hydroxytryptamine receptor 2A (Homo sapiens) (P28223 whole entry, looked up): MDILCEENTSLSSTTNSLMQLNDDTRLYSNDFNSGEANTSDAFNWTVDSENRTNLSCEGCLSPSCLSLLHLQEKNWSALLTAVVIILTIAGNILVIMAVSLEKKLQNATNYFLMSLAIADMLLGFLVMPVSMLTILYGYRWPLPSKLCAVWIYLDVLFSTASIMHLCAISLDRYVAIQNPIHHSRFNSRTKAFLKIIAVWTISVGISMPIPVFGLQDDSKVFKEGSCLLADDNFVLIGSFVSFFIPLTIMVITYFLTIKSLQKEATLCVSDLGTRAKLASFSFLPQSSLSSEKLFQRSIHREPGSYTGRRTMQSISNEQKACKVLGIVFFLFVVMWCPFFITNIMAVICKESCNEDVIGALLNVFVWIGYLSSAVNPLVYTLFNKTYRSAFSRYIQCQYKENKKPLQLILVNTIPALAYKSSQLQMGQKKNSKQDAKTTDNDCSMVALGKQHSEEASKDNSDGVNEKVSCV
Sequence of KiSS-1 receptor (Homo sapiens) (Q969F8 whole entry, looked up): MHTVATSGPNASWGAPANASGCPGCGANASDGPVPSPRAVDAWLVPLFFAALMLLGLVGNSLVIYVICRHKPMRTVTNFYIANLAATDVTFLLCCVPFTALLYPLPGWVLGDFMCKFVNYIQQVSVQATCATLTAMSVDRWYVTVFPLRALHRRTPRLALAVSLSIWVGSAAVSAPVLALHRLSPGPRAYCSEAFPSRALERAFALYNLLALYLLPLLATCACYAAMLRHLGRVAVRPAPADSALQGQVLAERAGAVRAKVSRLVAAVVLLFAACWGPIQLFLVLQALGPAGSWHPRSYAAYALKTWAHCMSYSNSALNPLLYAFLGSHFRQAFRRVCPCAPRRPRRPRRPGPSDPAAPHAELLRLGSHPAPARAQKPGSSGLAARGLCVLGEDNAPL
Sequence of Muscarinic acetylcholine receptor M1 (Homo sapiens) (P11229 whole entry, looked up): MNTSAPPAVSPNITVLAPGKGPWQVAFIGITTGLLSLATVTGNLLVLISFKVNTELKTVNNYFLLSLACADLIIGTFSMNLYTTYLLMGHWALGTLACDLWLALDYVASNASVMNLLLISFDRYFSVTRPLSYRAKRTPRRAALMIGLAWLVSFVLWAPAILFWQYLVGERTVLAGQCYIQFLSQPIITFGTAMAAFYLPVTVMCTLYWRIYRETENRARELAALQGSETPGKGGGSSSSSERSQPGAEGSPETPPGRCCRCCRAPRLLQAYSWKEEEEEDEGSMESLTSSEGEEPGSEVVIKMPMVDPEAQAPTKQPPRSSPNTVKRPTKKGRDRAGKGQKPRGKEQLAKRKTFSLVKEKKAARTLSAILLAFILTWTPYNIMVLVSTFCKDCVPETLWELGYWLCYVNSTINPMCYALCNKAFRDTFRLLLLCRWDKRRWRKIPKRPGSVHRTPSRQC
Sequence of Gonadotropin-releasing hormone receptor (Homo sapiens) (P30968 whole entry, looked up): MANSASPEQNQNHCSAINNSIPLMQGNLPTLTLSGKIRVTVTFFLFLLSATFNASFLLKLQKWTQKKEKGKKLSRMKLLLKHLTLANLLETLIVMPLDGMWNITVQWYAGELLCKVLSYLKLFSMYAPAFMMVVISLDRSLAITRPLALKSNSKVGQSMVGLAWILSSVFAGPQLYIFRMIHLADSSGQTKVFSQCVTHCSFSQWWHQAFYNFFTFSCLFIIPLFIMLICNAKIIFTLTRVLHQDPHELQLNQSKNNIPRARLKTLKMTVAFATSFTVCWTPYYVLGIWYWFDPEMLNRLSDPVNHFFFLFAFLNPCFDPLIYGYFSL
Sequence of Beta-2 adrenergic receptor (Homo sapiens) (P07550 whole entry, looked up): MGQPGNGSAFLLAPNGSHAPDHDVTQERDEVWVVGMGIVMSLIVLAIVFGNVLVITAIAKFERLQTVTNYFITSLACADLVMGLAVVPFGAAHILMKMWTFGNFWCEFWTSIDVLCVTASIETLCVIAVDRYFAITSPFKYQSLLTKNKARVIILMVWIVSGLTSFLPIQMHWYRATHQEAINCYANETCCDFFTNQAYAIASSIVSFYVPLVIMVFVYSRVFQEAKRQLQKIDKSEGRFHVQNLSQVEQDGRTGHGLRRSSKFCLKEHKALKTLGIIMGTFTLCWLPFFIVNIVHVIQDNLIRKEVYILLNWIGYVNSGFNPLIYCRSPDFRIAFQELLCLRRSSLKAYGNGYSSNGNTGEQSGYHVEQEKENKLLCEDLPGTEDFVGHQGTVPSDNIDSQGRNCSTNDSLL
Sequence of D(2) dopamine receptor (Homo sapiens) (P14416 whole entry, looked up): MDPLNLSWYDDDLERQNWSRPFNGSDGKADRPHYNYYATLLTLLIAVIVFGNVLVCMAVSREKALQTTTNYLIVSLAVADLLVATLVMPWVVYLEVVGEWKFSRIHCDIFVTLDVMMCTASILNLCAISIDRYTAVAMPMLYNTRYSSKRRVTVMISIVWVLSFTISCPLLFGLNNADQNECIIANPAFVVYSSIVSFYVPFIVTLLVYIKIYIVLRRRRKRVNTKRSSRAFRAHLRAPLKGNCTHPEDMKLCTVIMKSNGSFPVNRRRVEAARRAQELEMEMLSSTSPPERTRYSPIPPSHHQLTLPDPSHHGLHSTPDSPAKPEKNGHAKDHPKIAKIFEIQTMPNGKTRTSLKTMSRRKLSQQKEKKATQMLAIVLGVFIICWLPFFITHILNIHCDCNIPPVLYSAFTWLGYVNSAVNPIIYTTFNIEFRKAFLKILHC

On to `CCN(CC)CCOc1ccc2c(c1)C(=O)c1cc(OCCN(CC)CC)ccc1-2`, for which the Potency in experiment [1] is 33.5 µM (active); in experiment [12] it was 29.8 µM (active). The Potency entry in [2], in [3], in [4], in [5], in [6] and in [7] was “inactive” in each case. The Potency entry in [8], in experiment [9], in experiment [10] and in experiment [11] was “inactive” in each case.

Regarding `CCc1c(C(=O)NN2CCCCC2)nn(-c2ccc(Cl)cc2Cl)c1-c1ccc(Br)cc1`, the Potency entry in experiment [1], in experiment [2], in [3], in experiment [4], in experiment [13] and in [8] was “inactive” throughout. Further, the Potency result in experiment [9], in experiment [14], in [12], in experiment [15] and in experiment [16] was “inactive” throughout. The Potency in experiment [5] is 40.8 µM (active); in experiment [7] it was 36.3 µM (active).

Take `N#C/C(=C1/SC[C@@H](c2ccc(Cl)cc2Cl)S1)n1ccnc1`: the Potency result in experiment [1], in experiment [2], in experiment [3], in experiment [4], in experiment [13] and in experiment [5] was “inactive” each time. The Potency result in [8], in experiment [9], in experiment [10], in experiment [14], in [15] and in experiment [16] was “inactive” each time. Also, in experiment [17], the Potency is 26.6 µM (active).

On to `CC[C@H]1CC[C@H](NCc2cc3c(cc2OC)[C@H]2C[C@H]2C(=O)N3C)[C@H](c2ccccc2)N1`, for which the results for the Potency in experiment [1] and in experiment [10] were 30.6 µM (active) and 0.0472 µM (active), respectively. The Potency result in [2], in [3], in [4], in [13], in experiment [5] and in experiment [8] was “inactive” in each case. The Potency entry in experiment [9], in experiment [14], in [12], in experiment [15], in experiment [17] and in experiment [16] was “inactive” in each case.

For the compound `CCOC(=O)CC(C)C`, the Potency result in experiment [1], in [2], in experiment [3], in experiment [4], in [5] and in [6] was “inactive” in each case. The Potency result in [7], in experiment [8], in experiment [9], in experiment [10], in experiment [14] and in experiment [11] was “inactive” throughout. The Potency result in [12], in experiment [15], in experiment [17] and in experiment [16] was “inactive” each time.

With `O=C(Nc1ccc(Cl)cc1)Nc1ccc(Cl)c(C(F)(F)F)c1`, the Potency in [1] was 11.9 µM (active). The Potency entry in [2], in experiment [3], in [4], in experiment [13], in [5] and in [10] was “inactive” each time. In addition, the Potency entry in experiment [14], in experiment [17] and in experiment [16] was “inactive” each time.

Consider `Cc1ccc(C=O)cc1C`, for which the Potency result in [1], in experiment [2], in [3], in experiment [4], in [5] and in experiment [6] was “inactive” in each case. For the same compound, the Potency result in experiment [7], in experiment [18], in experiment [9], in experiment [10], in [14] and in experiment [15] was “inactive” each time. Also, in experiment [16], the Potency entry is “inactive”.

For the compound `Cc1cc(O)ccc1O`, in [1], the Potency is 24.6 µM (active). Besides, the Potency result in experiment [2], in [3], in [4], in [13], in [6] and in experiment [7] was “inactive” in each case. The Potency entry in experiment [8], in experiment [9], in [10], in experiment [14] and in experiment [15] was “inactive” in each case.

For the compound `Fc1ccc(C(c2ccc(F)cc2)N2CCNCC2)cc1`, the Potency entry in experiment [1], in experiment [2], in experiment [3], in experiment [4], in experiment [13] and in experiment [6] was “inactive” each time. Moreover, the Potency result in experiment [18], in experiment [9], in experiment [14], in [11], in [12] and in experiment [15] was “inactive” each time. Also, the Potency result in experiment [16] is “inactive”. Further, the Potency in experiment [10] is 2.9 µM (active).

On to `COC(=O)C1=C(C)NC(C)=C(C(=O)OCC(C)=O)C1c1ccccc1[N+](=O)[O-]` (configuration not stated), for which the Potency entry in experiment [1], in experiment [2], in experiment [3], in [4], in [13] and in [7] was “inactive” in each case. Moreover, the Potency entry in [8], in [9], in experiment [10], in [14], in experiment [12] and in experiment [15] was “inactive” throughout. For the same compound, the Potency result in experiment [17] and in [16] was “inactive” in each case.

On to `Brc1cc(-c2ccc(Br)c(Br)c2Br)cc(Br)c1Br`, for which the Potency result in experiment [1], in experiment [2], in [3], in experiment [4], in [5] and in [6] was “inactive” each time. For the same compound, the Potency entry in experiment [7], in [8], in [9], in experiment [10], in experiment [14] and in experiment [12] was “inactive” in each case. Also, the Potency entry in [15], in experiment [19], in [17] and in [16] was “inactive” in each case.

Regarding `Cc1ccc(C(C)C)cc2c(C)ccc1-2`, the Potency entry in [1], in experiment [2], in experiment [3], in [4], in experiment [5] and in [6] was “inactive” in each case. The Potency result in [7], in experiment [8], in experiment [9], in experiment [10], in experiment [14] and in experiment [11] was “inactive” in each case. The Potency entry in [15], in experiment [17] and in experiment [16] was “inactive” each time.

For the compound `CCCC(CC)CCCCCCCN` (configuration not stated), the Potency result in experiment [1], in [2], in [3], in experiment [4], in [5] and in [6] was “inactive” throughout. In addition, the Potency entry in experiment [7], in experiment [18], in experiment [11], in experiment [12], in experiment [15] and in experiment [17] was “inactive” in each case. The Potency in [8] was 24.2 µM (active); in [9], 44.7 µM (active); in [10], 4.84 µM (active).
